Each structure is given as a SMILES string. Inconclusive results are not listed. Values without a mark were called inactive. Active and inactive are the calls of the source. The call rests on the fitted dose curve; in most records, active means well fitted inhibition curve with a large enough effect; inconclusive means small, poorly fitted or top-dose-only effect; inactive means no such curve, though single readings can be large or run the other way.
Potency means the concentration at half of the fitted maximal effect.

The assay in a line: Confirmatory screen NINDS Rhodamine qHTS for Zika virus inhibitors (AID 1347161). Further: nearly all actives have a fitted effect of over 60% in size.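 On activity change, negative = inhibition: purified Zika NS2B-NS3 protease with linked NS2B cofactor domain and Rhodamine110 peptide substrate; plate controls were no-inhibitor control for no effect and no-enzyme control for full effect.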 Conditions: purified enzyme assay, Rhodamine110 substrate fluorescence, 15 min; series mostly up to 114 µM; activity change, negative = inhibition: at the top concentration. A digest of the protocol:
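qHTS dose-response: 25 nM linked protease, pH 8.0 Tris/Tween buffer, cpd titration, 15 min RT preinc, 1.5 microM Rhod110 peptide, 15 min reaction (~15% conversion), Ex480/Em540; 4-parameter Hill fit.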
On the technique in general: qHTS replaces the single test concentration by a dilution series.
For `CC(C)(C)Nc1nc2cc(Cl)c(Cl)cc2nc1S(C)(=O)=O`, the “activity change, negative = inhibition” value was 0.421%.

As for `O=C(O)/C=C/c1ccc(-c2ccc(O)c(C34CC5CC(CC(C5)C3)C4)c2)cc1`, the Potency is 1240 nM (active).

For the compound `COc1cc(Nc2nc3ccccc3nc2NS(=O)(=O)c2ccc(NC(=O)c3ccc(OC)c(C)c3)cc2)cc(OC)c1`, the Potency is 2780 nM (active).

`CCc1c(-c2ccccc2)c(-c2ccccc2)nn1-c1ccccc1-c1cccc(OCC(=O)O)c1`: the Potency was 3120 nM (active).

`CC1(C)CCC(C)(C)c2cc(C3(c4ccc(C(=O)O)cc4)OCCO3)ccc21`: the Potency was 7840 nM (active).

`C=C[C@H]1[C@H](O[C@@H]2O[C@H](CO)[C@@H](O)[C@H](O)[C@H]2O)OC=C(C(=O)OC)[C@H]1CCOC(=O)c1cc(O)c(O)c(O)c1`: the Potency is 10800 nM (active).

Take `O=C(O)Cc1ccc2oc(-c3ccc(NC(=O)/C=C/c4ccc(Br)cc4)c(F)c3)nc2c1`: the Potency was 2210 nM (active).

As to `N#CC(c1ccnc(OCc2ccc(CN3CCOCC3)cc2)n1)c1nc2ccccc2s1` (stereo not drawn), the Potency was 31200 nM (active).

With `C=CC/C=C\C/C=C\CCCCCCCc1cccc(O)c1C(=O)O`, the Potency is 2730 nM (active).

In the case of `O=C(N/N=C/c1ccc(O)c(O)c1)c1cc2ccccc2cc1O`, the Potency was 6550 nM (active).

With `CC(C)c1cccc2c(-c3ccccc3)cc(-c3ccc(-c4ccc(C(=O)O)cc4)[nH]3)nc12`, the Potency is 2210 nM (active).

As to `COc1ccc(C(=O)n2c(C)c(Cc3cccc(O[C@@H](C)C(=O)O)c3)c3cc(OC(F)(F)F)ccc32)cc1`, the Potency is 1110 nM (active).

As to `COc1ccc(C(=O)C2CCN(CC(=O)N(Cc3nc4c(c(=O)[nH]3)COCC4)CC3CC3)CC2)cc1`, the “activity change, negative = inhibition” value is 4.89%.
